Only some compounds are listed: those with a hit (about 3.3% of all), similar ones and a draw of the others.
OTUD3 block: inhibitors of human OTUD3 deubiquitinase | OTU domain-containing protein 3 (Homo sapiens), Q5T2D3 | purified OTUD3, Ub-rhodamine fluorescence, 2 h | inhibition, % at 25 µM | 47,000 compounds, 0.7% hits | AID 1645858, 2021
Target sequence (Q5T2D3 whole entry, looked up, the tested form may be a part): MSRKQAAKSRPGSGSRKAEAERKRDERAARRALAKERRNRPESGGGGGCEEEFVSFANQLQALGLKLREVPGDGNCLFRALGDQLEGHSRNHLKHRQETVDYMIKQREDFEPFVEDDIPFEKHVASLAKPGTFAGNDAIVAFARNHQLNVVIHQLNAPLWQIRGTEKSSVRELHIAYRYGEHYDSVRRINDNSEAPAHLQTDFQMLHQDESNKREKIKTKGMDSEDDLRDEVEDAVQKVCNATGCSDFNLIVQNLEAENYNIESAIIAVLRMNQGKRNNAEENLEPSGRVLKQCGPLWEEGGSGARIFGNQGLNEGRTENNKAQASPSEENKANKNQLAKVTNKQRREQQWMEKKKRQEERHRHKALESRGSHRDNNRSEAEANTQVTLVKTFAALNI
USP28 block: inhibitors of human USP28 deubiquitinase; AID 1645857, 2021; purified USP28, Ub-rhodamine cleavage fluorescence, 30 min; 47,000 compounds, 3% hits; inhibition, % at 25 µM
Of the large screens only hits and unclear results are named; the others gave an inactive call. Cut-off read from the data, not from the text of the source: active = inhibition above about 30%; inactive = the rest.

COc1ccc(C2c3c(-c4ccccc4O)n[nH]c3C(=O)N2Cc2ccco2)cc1OC (configuration not stated)	none
c1cncc(-c2cnc3sc(NC4CCCCC4)nn23)c1	none
Cc1cccc(NC(=O)Nc2ccc(C)c(C)c2)c1	none
COc1cccc(NC(=O)NC2(c3noc(C)n3)CCCC2)c1	none
Cc1cc(-c2cnc(N3CCCC3)nc2[C@H]2CCCO2)on1	none
Cc1ccc(C2c3c(-c4ccccc4O)n[nH]c3C(=O)N2Cc2ccco2)cc1 (configuration not stated)	USP28 block 65.1
Cc1ccccc1NC(=O)C(Sc1ccc(NC(=O)c2ccccc2C(=O)O)cc1)c1ccccc1 (configuration not stated)	none
O=C(NCCc1ccccc1)c1nc(N2CCOCC2)c2ccccc2n1	none
O=c1[nH]c2ccc(S(=O)(=O)Nc3ccc(O)c4ccccc34)cc2[nH]1	OTUD3 block 63.5
CCOC(=O)C1(Cc2cc(-c3ccccc3F)no2)CCCN(Cc2cncn2C)C1 (configuration not stated)	none (no result: USP28 block)
Cc1ccc(C(=O)O)cc1NC(=O)C(Sc1cccc(NC(=O)c2cccc(Cl)c2)c1)c1ccccc1 (configuration not stated)	USP28 block 47
O=C(Cn1c(=O)n(CCC(=O)N2CCc3ccccc3C2)c(=O)c2ccccc21)NCCC1=CCCCC1	none
Cc1ccc2[nH]c3c(=O)n(CCc4ccc(O)cc4)cnc3c2c1	USP28 block 42.8
COc1ccc(NC(=O)CSc2nnc(-c3ccc(F)cc3)c3ccccc23)c(OC)c1	USP28 block 39
CCc1nc(-c2cccc(NC(=O)c3ccccc3F)c2)no1	USP28 block 36
N#Cc1c(SCCO)nc(N2CCCC2)c2c1CCCC2	USP28 block 62
Cc1nnc(NC(=O)C2CCN(S(=O)(=O)c3ccc4c(c3)CCC4)CC2)o1	none
O=C(CCCC1=NS(=O)(=O)c2ccccc2N1)Nc1ccc(Cl)c(Cl)c1	none
Cc1ccccc1S(=O)(=O)N1CCc2nc(N(C)Cc3cccnc3)[nH]c(=O)c2CC1	none
CCOc1ccc(CNc2nc3ccc(C)cc3n3cnnc23)cc1OC	none
COc1cc(NC(=O)Cc2ccccc2)ccc1NC(=O)c1cc2ccccc2o1	none
O=C(c1c(F)cccc1F)N1CCN(C(=O)c2cnn3ccccc23)CC1	none
Cn1c(=O)n(Cc2ccccc2F)c(=O)c2cnc(-c3ccncc3)nc21	none
Cc1n[nH]c(C)c1CC(=O)NCc1nnc(-c2nccc3ccccc23)o1	none
O=C(CCCn1c(=O)c2ccccc2n(CC(=O)Nc2ccc(Br)cc2F)c1=O)NCc1ccccc1Cl	none
CSc1ncccc1C(=O)OCc1ccc(Cl)c(Cl)c1	USP28 block 43.5
O=C(C[C@@H]1CCN2C[C@@H]1CCCOc1ccccc1CN(C(=O)c1ccccc1)CC2=O)N1CCOCC1	none
COc1ccc(CN2C[C@H]3N(c4ncccn4)CCC[C@@]3(C(=O)N(C)C)C2)cc1	none
CCN1Cc2c(C(=O)N3CCC(N(C)C)C3)ncn2-c2ccccc2S1(=O)=O (configuration not stated)	none
CN1CC[C@@H]2[C@H]1C(=O)NC[C@H](CCC(=O)N1CCN(c3ccccn3)CC1)N2C	USP28 block 44.4
CC(=O)C1=C(O)[C@]2(O)C(=O)c3c(c(C)c4ccc(C)c(O)c4c3O)C[C@H]2[C@@H](N)C1=O	OTUD3 block 67, USP28 block 61
COc1nc(OC)nc(N2CCC(NC(=O)C(Cc3ccccc3OC)NC(C)=O)CC2)n1 (configuration not stated)	none
NC(=O)c1nnn(-c2ccc(NC(=O)c3ccc(F)c(F)c3)cc2)n1	none
COc1cccc(NC(=O)C2C3C=CC4(O3)C2C(=O)N(CCc2ccc(Cl)cc2)C4C(=O)NC2CCCCC2)c1 (configuration not stated)	none
COc1ccc(CN2CC[C@@H]3[C@H]2C(=O)NC[C@H](CCC(=O)NCc2cccnc2)N3C)cc1	USP28 block 34
O=C(COc1ccc(Cl)cc1)Nc1noc(-c2cccs2)n1	USP28 block 31.2
O=C(CSc1n[nH]c2nc3ccccc3n12)Nc1ccc2c(c1)OCO2	USP28 block 37.3
NS(=O)(=O)c1ccc(NC(=O)Cn2cnc3cc([N+](=O)[O-])ccc3c2=O)cc1	USP28 block 41
CCc1ccccc1NC(=O)C1CCN(c2ccncc2)CC1	none
COc1ccccc1NC(=O)c1nc(-c2cn(-c3cccc(F)c3)nn2)no1	none
O=C(Cn1c(=O)c2ccccc2c2ccccc21)Nc1ccc2c(c1)OCO2	OTUD3 block 33.3, USP28 block 31.5
COc1cccc(C(=O)Nc2ccc(SC(C(=O)Nc3ccccc3)c3ccccc3)cc2)c1 (configuration not stated)	none
CC1(C)Cc2c(c(N3CCOCC3)nc3sc4c(SCC(=O)O)ncnc4c23)CO1	none
Cn1c(=O)c2c(nc(CN3CCOCC3)n2Cc2cccc(Cl)c2)n(C)c1=O	none
Cc1ccccc1NC(=O)Nc1ccccc1OCc1cc(=O)n2cccc(C)c2n1	OTUD3 block 40
Cc1cccc(C(=O)OCC(=O)c2ccc3c(c2)OCCO3)c1O	none
Cc1c(C(=O)Nc2ccc(-c3nnc4n3CCCCC4)cc2)oc2c1ccc1ccccc12	USP28 block 68
CCc1nc2ccccc2c(C(=O)OCc2ccc(Cl)cc2)c1C	none
COC(=O)c1cc(NC(=O)/C=C/c2ccc(C(C)C)cc2)ccc1N1CCOCC1	none
Clc1ccc(OCc2nc(-c3ccn4cnnc4c3)no2)cc1	USP28 block 45.3
Cc1nc(-c2cccc(NC(=O)c3ccc(C#N)cc3)c2)no1	none (no result: USP28 block)
COc1ccc(NS(=O)(=O)c2ccc(C(=O)Nc3cccc(C(C)=O)c3)cc2)cc1	none
CCOC(=O)C1CCN(C(=O)CN2C(=O)C3CCCN3C(=O)c3cccc(C)c32)CC1 (configuration not stated)	none
Cc1ccccc1-n1ncc(C(=O)Nc2cccc(C#N)c2)c1C1CC1	USP28 block 41.7
O=C(CSc1nc(-c2ccccc2)c2ccccc2n1)NCc1ccc2c(c1)OCO2	none
COc1cccc(Nc2nc(NCc3ccccc3)nc3c2cnn3C)c1	USP28 block 39.5
CCOc1ccc(C(=O)N2CCC(c3nn(C)c4nccnc34)CC2)cc1	none
Fc1cccc(-n2cc(-c3noc(-c4ccc[nH]4)n3)nn2)c1	USP28 block 46.0
Cc1ccc(C(=O)Nc2ccc3c(c2)C(=O)N(C)c2ccccc2O3)cc1C	USP28 block 54.8
O=c1c(CN2CCC3(CC2)Nc2ccccc2C2=NCCN23)coc2ccccc12	none
O=C(COC(=O)c1ccc2ncsc2c1)c1ccc2c(c1)OCCO2	USP28 block 31
N#Cc1c(-c2ccccc2)nc(N2CCCC2)nc1N1CCCC1	none
Cc1c(C)n(-c2ccccc2)c2ncn(CC(=O)NC(C)c3ccccc3)c(=O)c12 (configuration not stated)	OTUD3 block 45.4
O=C(c1cc2ccc(Br)cc2[nH]1)N1CCCC1	none
Fc1ccc(Cc2nc(-c3ccc4nncn4c3)no2)cc1	USP28 block 58.1
CC1Cc2ccccc2N1C(=O)Cn1c(CC(=O)N2CCCC2)nc2ccccc21 (configuration not stated)	none
Cc1cccc(NCc2cc(=O)n3cccc(C)c3n2)c1C	none
